These results are taken from PMC5700166.

The target in the test is T1, GST-Nv-NF-kB (Ser allele) (Nematostella vectensis, UniProt A7UNT2 2-411).
T1 sequence: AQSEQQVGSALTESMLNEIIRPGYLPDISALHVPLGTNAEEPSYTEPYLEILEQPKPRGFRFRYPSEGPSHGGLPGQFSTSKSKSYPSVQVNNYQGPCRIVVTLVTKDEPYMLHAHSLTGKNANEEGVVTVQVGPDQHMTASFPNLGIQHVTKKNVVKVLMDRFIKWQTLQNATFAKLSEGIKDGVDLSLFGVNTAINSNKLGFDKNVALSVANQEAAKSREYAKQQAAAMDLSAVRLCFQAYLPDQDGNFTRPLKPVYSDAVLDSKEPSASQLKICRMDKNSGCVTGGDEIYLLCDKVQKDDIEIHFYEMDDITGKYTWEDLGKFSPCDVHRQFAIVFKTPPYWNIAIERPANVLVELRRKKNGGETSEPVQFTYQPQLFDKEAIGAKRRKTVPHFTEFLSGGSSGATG
Nature of the test: protein-binding microarray (PBM); PBM: ~300 nM protein, 6 mM HEPES pH 7.8, 80 mM KCl, 0.5 mM EDTA, 0.5 mM EGTA, 6% glycerol, 35 ng/ul poly-dIdC, 1% milk, 1 h, room temperature; Ap Aiptasia and Nv Nematostella (sea anemones) / Co Capsaspora / Aq Amphimedon (sponge) / Dm Drosophila / Hu human; RHD is the Rel homology domain; high values mean tight binding. Particulars: dsDNA, one strand shown.
“CCGATTAACATCACGGGAATGCCTGATGTTAATCGGGTCTTGATTCGCTTGACGCTGCTG” had a binding signal of 1.33 z-score. “CCGATTAACATCAAGGGGGGGGATGATGTTAATCGGGTCTTGATTCGCTTGACGCTGCTG” gave a binding signal of 5.62 z-score. With “CCGATTAACATCAGGGGGAGTTATGATGTTAATCGGGTCTTGATTCGCTTGACGCTGCTG”, the binding signal turned out to be 6.11 z-score. For “CCGATTAACATCACAGCCCCCCCTGATGTTAATCGGGTCTTGATTCGCTTGACGCTGCTG”, the binding signal worked out at 3.62 z-score. Then “CCGATTAACATCAGGGGATATAATGATGTTAATCGGGTCTTGATTCGCTTGACGCTGCTG”, with 6.48 z-score; and “CCGATTAACATCAGGGATGCCCCTGATGTTAATCGGGTCTTGATTCGCTTGACGCTGCTG”, with 4.08 z-score. Regarding “CCGATTAACATCAAGGGGGGGGCTGATGTTAATCGGGTCTTGATTCGCTTGACGCTGCTG”, the binding signal is 3.66 z-score. For “CCGATTAACATCATCCCCCCCCATGATGTTAATCGGGTCTTGATTCGCTTGACGCTGCTG”, the binding signal stood at 4 z-score. Then “CCGATTAACATCAAACGTTCCCCTGATGTTAATCGGGTCTTGATTCGCTTGACGCTGCTG”, with 6.33 z-score.

Sequence “CCGATTAACATCAAAACACCCCCTGATGTTAATCGGGTCTTGATTCGCTTGACGCTGCTG” displayed a binding signal of 5.6 z-score. Then “CCGATTAACATCAAACCTTCCCCTGATGTTAATCGGGTCTTGATTCGCTTGACGCTGCTG”, with 5.79 z-score; and “CCGATTAACATCACCGCTTCCCTTGATGTTAATCGGGTCTTGATTCGCTTGACGCTGCTG”, with 1.69 z-score; and “CCGATTAACATCAGGAACTCCCCTGATGTTAATCGGGTCTTGATTCGCTTGACGCTGCTG”, with 5.51 z-score. The sequence “CCGATTAACATCAAAAAATCACCTGATGTTAATCGGGTCTTGATTCGCTTGACGCTGCTG” came in with a binding signal of 5.57 z-score. As for “CCGATTAACATCAAAAGCCCCCTTGATGTTAATCGGGTCTTGATTCGCTTGACGCTGCTG”, the binding signal amounted to 5.65 z-score. On to “CCGATTAACATCACCCCCCCCCGTGATGTTAATCGGGTCTTGATTCGCTTGACGCTGCTG”, for which the binding signal worked out at 5.34 z-score.

As for “CCGATTAACATCAAAAGGAAATTTGATGTTAATCGGGTCTTGATTCGCTTGACGCTGCTG”, the binding signal stood at 1.08 z-score. Then “CCGATTAACATCATGGGGGGGAATGATGTTAATCGGGTCTTGATTCGCTTGACGCTGCTG”, with 4.89 z-score.

Sequence “CCGATTAACATCAGGGGGAGGGATGATGTTAATCGGGTCTTGATTCGCTTGACGCTGCTG” displayed a binding signal of 4.98 z-score. In the case of “CCGATTAACATCAAGGGGGGACTTGATGTTAATCGGGTCTTGATTCGCTTGACGCTGCTG”, the binding signal was determined as 4.99 z-score. “CCGATTAACATCAGGGGGTTATATGATGTTAATCGGGTCTTGATTCGCTTGACGCTGCTG” came in with a binding signal of 6.26 z-score. In the case of “CCGATTAACATCACTAAACCCCCTGATGTTAATCGGGTCTTGATTCGCTTGACGCTGCTG” it was 6.49 z-score; in that of “CCGATTAACATCAGCTCCCCCCCTGATGTTAATCGGGTCTTGATTCGCTTGACGCTGCTG”, 3.44 z-score; in that of “CCGATTAACATCACCCCGCCCCCTGATGTTAATCGGGTCTTGATTCGCTTGACGCTGCTG”, 3.65 z-score. Regarding “CCGATTAACATCACGGAATTCCCTGATGTTAATCGGGTCTTGATTCGCTTGACGCTGCTG”, the binding signal is 6.06 z-score.
